Molecules are shown by their SMILES. Screen size: about 210,000 compounds; about 1,300 (0.62%) were called active. Only a selection was taken, and actives are over-represented in it overall. Values without a mark were called inactive.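 Rule for the calls: active = inhibition of 40% or more; inactive = the rest.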

Kallikrein-5 (Homo sapiens), sequence (Q9Y337 67-293 limits assumed): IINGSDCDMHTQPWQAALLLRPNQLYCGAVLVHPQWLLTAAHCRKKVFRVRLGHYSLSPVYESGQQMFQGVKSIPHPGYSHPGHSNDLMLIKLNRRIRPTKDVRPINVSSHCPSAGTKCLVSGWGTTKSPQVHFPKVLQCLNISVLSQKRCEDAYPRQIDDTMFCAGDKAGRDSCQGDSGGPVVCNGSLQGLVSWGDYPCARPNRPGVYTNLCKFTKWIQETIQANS

This assay has as its target Kallikrein-5 (Homo sapiens) (UniProt Q9Y337). Put plainly: inhibition of kallikrein 5 (hK5) activity – biochemical, 1536-well, primary screen (AID 873).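 Note: 0% = enzyme controls without compound and 100% = no-enzyme blanks.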 The note with it: recombinant hK5, fluorogenic AMC substrate cleavage; at 5 µM; stronger effect = higher value.
For the molecule `CC(C)n1c(=O)c(C=Nc2ccc(Br)cc2)c(O)n(Cc2ccco2)c1=O`, the inhibition (as a rule, the relative decrease from the control value, in per cent) is 115% (active).
As for `CN(C)CC1Oc2ccccc2OC1(O)c1ccccc1` (stereo not given), the figure is -2.65%.
As to `CC(C)c1ccc(-n2c(O)c(/C=N/N3CCOCC3)c(=O)[nH]c2=S)cc1`, the inhibition was -2.01%.
Consider `O=C(O)COc1ccccc1/C=C1\C(=O)NC(=O)N(CCC2=CCCCC2)C1=O`, for which the inhibition was 0.1%.
Take `O=c1[nH]c(=O)n(Cc2ccccc2)c(O)c1/C=N/Nc1c(F)c(F)c(F)c(F)c1F`: the inhibition is 3.18%.

Source of the values: PubChem BioAssay AID873 (PCMD, 2007).
